# This excerpt belongs to a sample that is enriched for hits.
# Methyltransferases: Primary Screen for Target Class Profiling of Small Molecule Inhibitors of Methyltransferases; calls only at 40 µM; 25,000 tested, 3.9% active; AID 1745853, 2022; purified enzyme, MTase-Glo SAH luminescence; stronger effect = lower value; call rule not given here
#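 Each enzyme was assayed with SAM and its substrate. SAH formation detected by MTase-Glo luminescence; single-point 40 uM screen[…].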
# MTase-Glo ctr: Counterscreen for Target Class Profiling of Small Molecule Inhibitors of Methyltransferases. AID 1745851, 2022. MTase-Glo coupled enzymes, SAH conversion luminescence, no MTase. Potency, µM (top dose mostly 57.3 µM), actives largely listed as inhibitors. shares compounds with Methyltransferases. 180 tested, 6% active; active means well fitted inhibition curve with a large enough effect; inconclusive means small, poorly fitted or top-dose-only effect
# Calls only; . = inactive; ? = inconclusive; + = active, no number.
SMILES,Methyltransferases,others
CN(N=O)c1cc(O)ccc1O,+,
Cn1nc(-c2ccc3ccccc3c2)cc1[C@H]1CN2CC[C@H]1C[C@@H]2CNC(=O)c1ccco1,.,
Cn1nc(-c2cccs2)cc1[C@H]1CN2CC[C@H]1C[C@@H]2CNC(=O)C1CCCCC1,.,
COc1ccccc1-c1cc([C@H]2CN3CC[C@H]2C[C@@H]3CNS(=O)(=O)c2ccccc2)n(C)n1,.,
C=C1CC[C@H]2[C@@H](/C=C(\C)C(=O)[C@@]3(OC(C)=O)C[C@H](C)[C@H](OC(=O)c4ccccc4)[C@@H]3[C@H]1OC(C)=O)C2(C)C,.,
O=C(Nc1cccc(C(F)(F)F)c1)N1Cc2ccccc2-n2cccc2C1c1cccs1 (stereo not drawn),.,
CCOc1ccc(Oc2ccc(OCc3cc(F)ccc3F)cc2)c(N)c1,.,
CC(=O)C1=C(O)[C@@H]2[C@H]3c4c[nH]c5cccc(c45)C[C@H]3C(C)(C)N2C1=O,+,
CC(C)c1ccc(C2c3cccn3-c3ccccc3CN2C(=O)Nc2ccc(F)cc2F)cc1 (stereo not drawn),.,
CC1CCCC(=O)CCC/C=C/c2cc(O)cc(O)c2C(=O)O1 (stereo not drawn),+,
CCOC(=O)C1CCC(CNC(=O)N2Cc3ccccc3-n3cccc3C2c2cccs2)CC1 (stereo not drawn),.,
CCOC(=O)CNC(=O)N1Cc2ccccc2-n2cccc2C1c1ccc(C(C)C)cc1 (stereo not drawn),.,
COC(=O)c1ccc(NC(=O)N2Cc3ccccc3-n3cccc3C2c2ccc(OC)c(OC)c2)cc1 (stereo not drawn),.,
COc1cccc(CNC(=O)N2Cc3ccccc3-n3cccc3C2C(C)C)c1 (stereo not drawn),.,
Cc1ccccc1C1c2cccn2-c2ccccc2CN1C(=O)NCCc1ccccc1 (stereo not drawn),.,
CCC1c2cccn2-c2ccccc2CN1C(=O)Nc1ccccc1F (stereo not drawn),.,
CCOc1ccc(C2c3cccn3-c3ccccc3CN2C(=O)Nc2ccccc2C)cc1 (stereo not drawn),.,
CC(C)CCNC(=O)N1Cc2ccccc2-n2cccc2C1c1ccc(Cl)cc1 (stereo not drawn),.,
CCOc1ccc(C2c3cccn3-c3ccccc3CN2C(=O)Nc2cc(OC)ccc2OC)cc1 (stereo not drawn),.,
CCOC(=O)c1ccc(NC(=O)N2Cc3ccccc3-n3cccc3C2c2ccccc2Cl)cc1 (stereo not drawn),.,
COc1ccc(NC(=O)N2Cc3ccccc3-n3cccc3C2c2ccccc2)cc1OC (stereo not drawn),.,
CCOc1ccc(NC(=O)N2Cc3ccccc3-n3cccc3C2c2ccccc2)cc1 (stereo not drawn),.,
CCOc1ccc(C2c3cccn3-c3ccccc3CN2C(=O)Nc2ccccc2OC)cc1 (stereo not drawn),.,
CC[C@H]1CN2CC[C@H]1C[C@@H]2CNCc1ccc(-c2ccccc2)cc1,+,MTase-Glo ctr=.
Cc1cc(C)cc(NC(=O)N2Cc3ccccc3-n3cccc3C2c2cccs2)c1 (stereo not drawn),.,
SMILES,Methyltransferases,others
CCc1ccc(C2c3cccn3-c3ccccc3CN2C(=O)Nc2ccccc2CC)cc1 (stereo not drawn),.,
COC(=O)c1ccccc1NC(=O)N1Cc2ccccc2-n2cccc2C1c1ccc(SC)cc1 (stereo not drawn),.,
O=C(Nc1ccccc1)N1Cc2ccccc2-n2cccc2C1c1cc(F)cc(F)c1 (stereo not drawn),.,
COc1ccc(NC(=O)N2Cc3ccccc3-n3cccc3C2c2cccs2)cc1OC (stereo not drawn),.,
COc1ccc2c(c[n+](C)c3c4cc5c(cc4ccc23)OCO5)c1OC,+,
Cc1cccc(C2c3cccn3-c3ccccc3CN2C(=O)Nc2ccccc2F)c1 (stereo not drawn),.,
CCc1ccc(NC(=O)N2Cc3ccccc3-n3cccc3C2c2ccc(SC)cc2)cc1 (stereo not drawn),.,
CC1CCCC(O)CCC/C=C/c2cc(O)cc(O)c2C(=O)O1 (stereo not drawn),.,
Cc1ccc(NC(=O)N2Cc3ccccc3-n3cccc3C2c2ccccc2Cl)cc1C (stereo not drawn),.,
CNCCc1c[nH]c2ccc(O)cc12,.,

# Screening results from PubChem BioAssay.
